Screens as filed in PubChem.
PriA SSB inh: K. pneumoniae PriA-SSBct interaction inhibition. AlphaScreen SSBct-PriA binding, biotinylated peptide. inhibition, % at 33 µM. 430,000 tested, 0.6% active. AID 1272365; in the data active means inhibition mostly above about 37%, no sharp cut-off; inactive means mostly below about 20%;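 further: plate controls were negative control peptide for no effect and reference peptide for full effect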
RecA splice inh: Mtb RecA intein splicing inhibition; cell-free RecA intein splicing, fluorescence; inhibition, % (test concentration not listed); 290,000 tested, 0.75% active; AID 2221; in the data active means inhibition above about 30%; inconclusive means no clear call, values can overlap the other calls;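 further: 0% = vehicle wells and 100% = reference inhibitor control wells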
Rv3671c protease: Rv3671c (M. tuberculosis) protease inhibition. P9WHR9. inhibition, % at 5.96 µM. 320,000 tested, 0.048% active;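 further: extracellular domain of Rv3671c used as enzyme; 0% = enzyme with DMSO and 100% = no enzyme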
Target sequence (P9WHR9 whole entry, looked up, the tested form may be a part): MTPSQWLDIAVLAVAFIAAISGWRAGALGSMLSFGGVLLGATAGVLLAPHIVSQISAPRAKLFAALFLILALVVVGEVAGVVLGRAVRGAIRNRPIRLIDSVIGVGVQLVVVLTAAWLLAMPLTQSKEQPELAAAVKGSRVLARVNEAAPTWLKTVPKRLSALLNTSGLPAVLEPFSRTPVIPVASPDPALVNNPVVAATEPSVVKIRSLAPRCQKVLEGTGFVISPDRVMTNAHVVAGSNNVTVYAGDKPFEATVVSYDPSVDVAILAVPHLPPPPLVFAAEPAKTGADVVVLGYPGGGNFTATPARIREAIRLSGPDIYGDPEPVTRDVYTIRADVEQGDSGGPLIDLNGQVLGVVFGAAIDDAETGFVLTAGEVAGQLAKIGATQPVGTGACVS
Mtb UGM inh: Mtb UDP-galactopyranose mutase inhibition; P9WIQ1; AID 504406; purified UGM, fluorescence polarization probe displacement; inhibition, % at 10 µM; 320,000 tested, 0.06% active; in the data active means inhibition above about 10%, passing the limit was not always enough; inconclusive means no clear call, values can overlap the other calls
Mtb betalactam: beta-lactam sensitization of Mtb H37Rv. 330,000 tested, 0.27% active. M. tuberculosis H37Rv growth with meropenem, percent inhibition. inhibition, % at 25 µM. AID 434955; call rule not given here;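 further: growth measured after seven days incubation then overnight dye step; 0% = bacteria only wells and 100% = bacteria with antibiotic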
Rv3671c cf: Rv3671c protease inhibition, confirmation. shares compounds with Rv3671c protease. inhibition, % at 5.96 µM. 140 tested, 40% active. AID 2761
DNA intercalat: intercalates into DNA, flagged in counter-screen | shares compounds with Mtb UGM inh | acridine orange-DNA binding, fluorescence polarization | AC50, µM | 35 tested, 60% active | AID 463198;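 active means fitted AC50 no greater than ten times the top concentration tested, cut at about 17 µM in these data; inconclusive means flat fit with 30 to 70% signal change, or an unreliable fit; inactive means AC50 beyond ten times the top concentration tested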
The depositor's hits bear a star; u = inconclusive; x = no result given. A selection: hits, their analogues and other compounds. The true share with any hit is near 1.1%. Unless noted, no stated cut-off is given here; in the data, active means inhibition above about 38%; inactive means the rest.

SMILES	PriA SSB inh	RecA splice inh	Rv3671c protease	Mtb UGM inh	Mtb betalactam	DNA intercalat	others
CCOc1ccccc1NC(=O)c1csc2c1CCCC2	1.0	x	x	x	x	x
CC(CC(=O)Nc1ccccn1)=NNC(=O)c1ccc(C)cc1	-13.9	x	x	x	x	x
CC(C)c1nnc(C2CCN(C(=O)NCCOc3ccccc3)CC2)o1	-9.0	x	x	x	x	x
NS(=O)(=O)c1ccc(CCNC(=O)Cc2csc(NC(=O)c3ccc(Cl)cc3)n2)cc1	-9.0	x	x	x	x	x
Cc1cc(C)cc(NS(=O)(=O)c2ccc3c(c2)C(C)(C)C(=O)N3C)c1	3.4	-1.0	3.1	0.7	u	>35
Cc1cc(C)c(S(=O)(=O)Nc2cc(Cl)c(O)c3ccccc23)cc1C	44.0	x	x	x	x	x
Cc1onc(-c2ccccc2Cl)c1C(=O)N1CCN(C(=O)[C@H]2C[C@@H]2c2cccs2)CC1	-15.0	x	x	x	x	x
COc1ccc2c3c(cccc13)C(=O)CC2	-7.8	-71.6	x	79.0*	5.4	>35
Cc1[nH]cnc1C(=O)NN=Cc1c(Cl)cccc1Cl	-8.6	x	x	x	x	x
CCN(CC)C(=S)SCC(=O)NC12CC3CC(CC(C3)C1)C2	-15.5	2.6	150.7*	-0.9	7.0	x	Rv3671c cf=-4.8
COc1ccc(S(=O)(=O)CCC(=O)N2CC(Oc3nc4ccccc4s3)C2)cc1	-4.0	x	x	x	x	x
Cc1cccc(N2C(=O)c3cccc4c(N(C)CCO)ccc(c34)C2=O)c1	-36.4	-20.5	9.4	3.5	-1.3	>35
O=C(CCCN1C(=O)c2cccc3cccc(c23)C1=O)N1CCN(c2ccccc2)CC1	4.2	-1.6	3.3	3.3	0.9	>35
Cc1cc(C)c(-n2c(O)c(C=NN3CCCCC3c3cccnc3)c(=O)[nH]c2=O)c(C)c1 (stereo unspecified)	-5.8	x	x	x	x	x
CC(=O)Nc1ccc(S(=O)(=O)N2CCN(c3ccc(Cl)cc3)CC2)cc1	-4.0	x	x	x	x	x
CC1Cc2ccccc2N1C(=O)CSc1ncccn1 (stereo unspecified)	-2.1	0.2	-5.4	3.7	-0.3	>35
CCCCCCCCCCCCCCCC[n+]1ccc(/C=N/O)cc1	x	x	58.8*	-2.3	68.3	>35	Rv3671c cf=72.0*
COc1ccc2ccccc2c1C(O)c1nccn1C (stereo unspecified)	-12.7	2.7	12.6	39.2*	-2.1	>35
COC(=O)c1[nH]c2cc(OC)c(OC)cc2c1C=NNc1ccccc1	2.7	x	x	x	x	x
Cc1ccc2nc(-c3ccccc3C)oc(=O)c2c1	-14.2	2.7	62.4*	0.4	11.9	x	Rv3671c cf=75.2*
COc1cccc2c1C(=O)c1c(O)c3c(c(O)c1C2=O)C[C@](O)(C(C)=O)C[C@H]3O[C@@H]1C[C@@H](N)[C@@H](O)[C@@H](C)O1	33.3	-1.9	44.5*	33.4*	98.8	x	Rv3671c cf=35.0
CCN(CC)C1=CC2=CC(=C(C#N)C#N)CCC2CC1 (stereo unspecified)	-9.7	-15.6	3.8	-1.2	-1.5	x
CCOC(=O)N1CCN(c2cc(NCCC(=O)O)c3c4c(onc24)-c2ccccc2C3=O)CC1	71.0	x	-30.1	-30.0	12.7	>35
O=c1ccc2c(-c3ccccc3)c3ccc(O)cc3oc-2c1	-0.1	-93.0	18.6	41.3*	-1.6	0.547*
N#CC(C#N)=C1C=C2C=C(N3CCCCC3)CCC2CC1 (stereo unspecified)	-14.5	x	51.1*	-8.3	-1.4	x	Rv3671c cf=36.3
